The values that follow come from PubChem BioAssay.

The nature of experiment [1]: differential killing of epithelial or mesenchymal cells, primary screen, imaging, PC-3E GFP, TEM4-18 mCherry, co-culture (AID 1345086).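 For all read-outs here: cells exposed to compound for 72 h before imaging.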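 For red/green cell ratio (normalised): normalised mesenchymal count divided by normalised epithelial count so high means epithelial killing.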 The settings on record: imaging cell counts, at 1 µM; for red/green cell ratio (normalised): actives lie on both sides, counts scaled to control wells, 1 = unselective.
A short description of experiment [2]: growth inhibition of DIPG glioma cells, dose response, cell-based, SU-DIPG-XVII, MIPE5.0, CellTiter-Glo, qHTS (AID 1347060; cut-off not given, nearly all actives have AC50 up to about 26 µM;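 for AC50: cells exposed to compound for 48 hours before viability readout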). As to conditions: SU-DIPG-XVII viability, CellTiter-Glo ATP luminescence.
Experiment [3] concerns Aerobactin synthetase IucA (Klebsiella pneumoniae). Kind of experiment: IucA aerobactin synthetase inhibitors, biochemical, Tocris library, absorbance (AID 1345561; call rule not given here;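 note: 100% = enzyme without compound and 0% = no enzyme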). The settings on record: purified IucA enzyme assay, absorbance (OD) read-out; stronger effect = lower value;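 tested at 8 µM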.
Experiment [4] in a line: growth inhibition of DIPG glioma cells, dose response, cell-based, SU-DIPG-XIII, MIPE5.0, CellTiter-Glo, qHTS (AID 1347064; cut-off not given, nearly all actives have AC50 up to about 23 µM;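 for AC50: cells exposed to compound for 48 hours before the viability read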). As to conditions: SU-DIPG-XIII viability, CellTiter-Glo ATP luminescence. (ATP-based viability assays read luminescence as a measure of living cells.)
Experiment [5] in a line: growth inhibition of DIPG glioma cells, dose response, cell-based, SU-DIPG-XIII, MIPE4.0, CellTiter-Glo, qHTS (AID 1347061; cut-off not given, nearly all actives have AC50 up to about 37 µM;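 note: cells exposed to compound for 48 hours before readout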). As to conditions: SU-DIPG-XIII viability, CellTiter-Glo ATP luminescence.
A short description of experiment [6]: growth inhibition of DIPG glioma cells, dose response, cell-based, SU-DIPG-IV, MIPE4.0, CellTiter-Glo, qHTS (AID 1347063; cut-off not given, nearly all actives have AC50 up to about 30 µM;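 note: compound exposure lasted 48 hours before the viability readout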). As to conditions: SU-DIPG-IV viability, CellTiter-Glo ATP luminescence.
Experiment [7] can be described thus: growth inhibition of DIPG glioma cells, dose response, cell-based, JHH-DIPG-1, MIPE4.0, CellTiter-Glo, qHTS (AID 1347062; cut-off not given, nearly all actives have AC50 up to about 27 µM;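 for AC50: cells exposed to compound for two days before readout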). As to conditions: JHH-DIPG-1 viability, CellTiter-Glo ATP luminescence.
[8] abbreviates: measured here: epithelial PC-3E GFP cell survival.
Setting [9] is: measured here: mesenchymal TEM4-18 mCherry cell survival.

Several values for one entry are separate records, joined by “and”; a condition that tells them apart may be missing. Identical values can stand only once. Inconclusive results are not listed. Activity calls are given as the source filed them.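 Rule for the calls, unless noted: active = compounds killing one labelled cell type while sparing the other, by normalised counts and ratio limits, not self-fluorescent; inactive = the rest.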

As to `COC(=O)Nc1nc2ccc(S(=O)c3ccccc3)cc2[nH]1` (stereo not drawn), the red/green cell ratio (normalised) in experiment [1] is 0.97 (inactive). Further, the normalised cell number in experiment [1] (setting [8]) was found to be 0.97; in experiment [1] (setting [9]), 0.95. Moreover, the half-maximal activity concentration (AC50) in experiment [2] is 18.6 µM (active).
Consider `CC(C)NCC(O)c1ccc2ccccc2c1` (stereo not drawn), for which the red/green cell ratio (normalised) in experiment [1] is 1.02 (inactive). Further, the normalised cell number in experiment [1] (setting [8]) is 1.05; in experiment [1] (setting [9]) it was 1.07. Besides, the remaining activity in experiment [3] is 94.1% (inactive).
In the case of `Cc1ccc(C(=O)Nc2ccc(S(=O)(=O)O)c3cc(S(=O)(=O)O)cc(S(=O)(=O)O)c23)cc1NC(=O)c1cccc(NC(=O)Nc2cccc(C(=O)Nc3cc(C(=O)Nc4ccc(S(=O)(=O)O)c5cc(S(=O)(=O)O)cc(S(=O)(=O)O)c45)ccc3C)c2)c1`, the red/green cell ratio (normalised) in experiment [1] is 1.23 (inactive) and 0.9 (inactive). The normalised cell number in experiment [1] (setting [8]) is 0.96 and 1.07; in experiment [1] (setting [9]), 1.17 and 0.97. In addition, in experiment [3], the remaining activity was 38.8% (active). Moreover, the concentration at half-maximal activity (AC50) in experiment [2] was 14.4 µM (active). The compound was classed as inactive in experiment [4].
With `c1ccc(CN(CC2=NCCN2)c2ccccc2)cc1`, in experiment [1], the red/green cell ratio (normalised) was 1.08 (inactive). The normalised cell number worked out at 1.24 in experiment [1] (setting [8]) and 1.34 in experiment [1] (setting [9]). Further, in experiment [3], the remaining activity was 98.2% (inactive).
On the same counts, the results for `CCN(CC)CCOCCOC(=O)C1(c2ccccc2)CCCC1` are 1.27 (inactive), 1, 1.28 and 92.5% (inactive).
As for `CCCCNc1c(C(=O)OCC)c(C)nc2c1cnn2CC`, in experiment [1], the red/green cell ratio (normalised) was 1.16 (inactive). Moreover, the normalised cell number in experiment [1] (setting [8]) was 0.85; in experiment [1] (setting [9]), 0.98. Also, the remaining activity in experiment [3] was 94.8% (inactive).
As for `CN1CCC[C@@H]1CCO[C@](C)(c1ccccc1)c1ccc(Cl)cc1`, the red/green cell ratio (normalised) in experiment [1] is 1.23 (inactive). Besides, the normalised cell number in experiment [1] (setting [8]) stood at 1.06; in experiment [1] (setting [9]), 1.3. In experiment [3], the remaining activity is 109% (inactive). Also, the result in experiment [5] was inactive.
With `Cc1nc2sccn2c(=O)c1CCN1CCC(=C(c2ccc(F)cc2)c2ccc(F)cc2)CC1`, the red/green cell ratio (normalised) in experiment [1] was 1.18 (inactive). For the same compound, the normalised cell number in experiment [1] (setting [8]) was 1.16; in experiment [1] (setting [9]), 1.38. Also, the remaining activity in experiment [3] was 122% (inactive).
On to `Fc1ccc(C(c2ccc(F)cc2)N2CCN(C/C=C/c3ccccc3)CC2)cc1`, for which, in experiment [1], the red/green cell ratio (normalised) was 1.11 (inactive). For the same compound, the normalised cell number worked out at 0.86 in experiment [1] (setting [8]) and 0.95 in experiment [1] (setting [9]). Further, the remaining activity in experiment [3] is 105% (inactive). In addition, the compound was called inactive in experiment [5].
Turning to `C[C@](N)(Cc1ccc(O)c(O)c1)C(=O)O`, the red/green cell ratio (normalised) in experiment [1] was 1.05 (inactive). The normalised cell number in experiment [1] (setting [8]) worked out at 0.98; in experiment [1] (setting [9]), 1.03. Moreover, the remaining activity in experiment [3] was 110% (inactive). Further, the compound was called inactive in experiment [2], in experiment [5] and in experiment [6].
`NC(N)=NC(=O)Cc1c(Cl)cccc1Cl`: the red/green cell ratio (normalised) in experiment [1] is 0.93 (inactive). Also, the normalised cell number was 1.04 in experiment [1] (setting [8]) and 0.96 in experiment [1] (setting [9]). Also, in experiment [3], the remaining activity was 114% (inactive).
With `COc1cc(C(=O)OCCCN2CCCN(CCCOC(=O)c3cc(OC)c(OC)c(OC)c3)CC2)cc(OC)c1OC`, the red/green cell ratio (normalised) in experiment [1] was 1.21 (inactive). Besides, the figures for the normalised cell number in experiment [1] (setting [8]) and in experiment [1] (setting [9]) were 0.76 and 0.92, respectively. In experiment [3], the remaining activity is 90.6% (inactive).
For the compound `COCCCOc1cc(C[C@@H](C[C@H](N)[C@@H](O)C[C@H](C(=O)NCC(C)(C)C(N)=O)C(C)C)C(C)C)ccc1OC`, in experiment [1], the red/green cell ratio (normalised) was 0.98 (inactive). Further, the figures for the normalised cell number in experiment [1] (setting [8]) and in experiment [1] (setting [9]) were 0.98 and 0.96, respectively. Further, the call in experiment [2], in experiment [5] and in experiment [7] was inactive.
For the compound `Cc1cc(C(C)(C)C)c(O)c(C)c1CC1=NCCN1`, in experiment [1], the red/green cell ratio (normalised) was 0.88 (inactive). Also, the normalised cell number turned out to be 1.08 in experiment [1] (setting [8]) and 0.96 in experiment [1] (setting [9]). Besides, in experiment [3], the remaining activity was 99.4% (inactive). Further, the result in experiment [2], in experiment [5], in experiment [6] and in experiment [4] was inactive.
Consider `COc1ccc(CN(CCN(C)C)c2ccccn2)cc1`, for which, in experiment [1], the red/green cell ratio (normalised) is 1.1 (inactive). Also, the normalised cell number in experiment [1] (setting [8]) turned out to be 1.02; in experiment [1] (setting [9]), 1.12. The remaining activity in experiment [3] is 118% (inactive).
With `O=P(O)(O)C(O)(Cc1cccnc1)P(=O)(O)O`, the red/green cell ratio (normalised) in experiment [1] is 0.63 (inactive). Besides, the normalised cell number is 1.37 in experiment [1] (setting [8]) and 0.87 in experiment [1] (setting [9]). Also, the result in experiment [2], in experiment [5], in experiment [7] and in experiment [4] was inactive.
Consider `CN(Cc1cc(Br)cc(Br)c1N)C1CCCCC1`, for which the red/green cell ratio (normalised) in experiment [1] is 1.35 (inactive). For the same compound, the figures for the normalised cell number in experiment [1] (setting [8]) and in experiment [1] (setting [9]) were 0.99 and 1.33, respectively. Besides, the results for the AC50 in experiment [2] and in experiment [4] were 26.3 µM (active) and 20.9 µM (active), respectively. Further, the compound was called inactive in experiment [5] and in experiment [7].
`O=NN(CCCl)C(=O)NC1CCCCC1`: in experiment [1], the red/green cell ratio (normalised) was 1.11 (inactive). In addition, the normalised cell number in experiment [1] (setting [8]) turned out to be 1.04; in experiment [1] (setting [9]), 1.15. The compound was called inactive in experiment [2], in experiment [5], in experiment [7] and in experiment [4].
Turning to `Cc1ccc(S(=O)(=O)NC(=O)NN2CC3CCCC3C2)cc1` (stereo not drawn), in experiment [1], the red/green cell ratio (normalised) is 0.84 (inactive). Moreover, the normalised cell number in experiment [1] (setting [8]) was 1.15; in experiment [1] (setting [9]) it was 0.96. For the same compound, the outcome in experiment [2], in experiment [5] and in experiment [4] was inactive. Further, the AC50 in experiment [7] is 20.9 µM (active).
For the compound `NNc1nncc2ccccc12`, the red/green cell ratio (normalised) in experiment [1] was 1.11 (inactive). Moreover, the normalised cell number in experiment [1] (setting [8]) was determined as 1.13; in experiment [1] (setting [9]), 1.26. Further, the compound was classed as inactive in experiment [2], in experiment [5] and in experiment [6].
Take `CN(C)c1ccc2nc3ccc(=[N+](C)C)cc-3sc2c1`: the red/green cell ratio (normalised) in experiment [1] is 0.68 (inactive). Further, the normalised cell number was determined as 0.15 in experiment [1] (setting [8]) and 0.1 in experiment [1] (setting [9]). The concentration at half-maximal activity (AC50) in experiment [2] is 5.9 µM (active); in experiment [5], 4.69 µM (active); in experiment [7], 2.96 µM (active); in experiment [6], 5.9 µM (active); in experiment [4], 2.63 µM (active).
For `C#CCN[C@@H]1CCc2ccccc21`, in experiment [1], the red/green cell ratio (normalised) is 0.97 (inactive). For the same compound, the normalised cell number turned out to be 0.98 in experiment [1] (setting [8]) and 0.94 in experiment [1] (setting [9]). The call in experiment [2], in experiment [5], in experiment [7], in experiment [6] and in experiment [4] was inactive.
As for `CN1C(C(=O)Nc2ccccn2)=C(O)c2sccc2S1(=O)=O`, in experiment [1], the red/green cell ratio (normalised) was 0.82 (inactive). In addition, the normalised cell number in experiment [1] (setting [8]) amounted to 1.14; in experiment [1] (setting [9]), 0.93. Besides, the result in experiment [2], in experiment [5], in experiment [7], in experiment [6] and in experiment [4] was inactive.
Regarding `OC[C@H]1O[C@@H](O[C@@H]2[C@@H](CO)O[C@](O)(CO)[C@H]2O)[C@H](O)[C@@H](O)[C@H]1O`, the red/green cell ratio (normalised) in experiment [1] was 1.2 (inactive). For the same compound, the results for the normalised cell number in experiment [1] (setting [8]) and in experiment [1] (setting [9]) were 1.03 and 1.23, respectively. Also, the result in experiment [2], in experiment [5], in experiment [6] and in experiment [4] was inactive.

A word on the AC50: it is the midpoint of the concentration-response curve, whichever way the signal moves. As usually defined, the remaining activity is the signal under treatment as a percentage of the control signal.
